Furin inhibitor = human furin inhibitors, primary screen, biochemical, fluorescence intensity; actives 0.061% (n = 220,000); inhibition, % at 20 µM or 30 µM; P09958; purified furin, fluorogenic substrate cleavage; in the data active = inhibition above about 25%
Bcl-B Bim block = inhibitors of Bim-Bcl-B binding, primary screen, biochemical, multiplexed, human Bcl-2 family; AID 951, 2007; inhibition, % at 10 µM; bead-based flow cytometry, Bim peptide-Bcl-B binding; actives 0.073% (n = 190,000)
Bcl-XL Bim block = inhibitors of Bim-Bcl-XL binding, primary screen, biochemical, multiplexed, bead flow cytometry, human Bcl-XL. Bcl-2-like protein 1 (Homo sapiens), Q07817. Bim peptide-Bcl-XL binding, fluorescence. inhibition, % at 10 µM. actives 0.04% (n = 190,000). AID 1007, 2008
Bim-Bcl-2 = inhibitors of Bim-Bcl-2 binding, primary screen, biochemical, multiplexed, human Bcl-2 family | Apoptosis regulator Bcl-2 (Homo sapiens), P10415 | Bead-based flow cytometry, Bim peptide-Bcl-2 binding | inhibition, % at 10 µM | actives 0.06% (n = 190,000) | AID 950, 2007; in the data active = inhibition above about 40%
Bim-Bcl-W = inhibitors of Bim binding to Bcl-W, primary screen, biochemical, multiplexed, bead-based flow cytometry | AID 952, 2007 | Bim peptide-Bcl-W binding | inhibition, % at 10 µM | actives 0.02% (n = 190,000);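 note: higher means less fluorescent Bim peptide bound to Bcl-W beads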
Bim-Bfl-1 = inhibitors of Bim binding to Bfl-1, primary screen, biochemical, multiplexed, bead-based flow cytometry. inhibition, % at 10 µM. actives 0.12% (n = 190,000). Bcl-2-related protein A1 (Homo sapiens), Q16548. Bim-Bfl-1 binding inhibition. AID 1008, 2008
Target sequence (Q16548 whole entry, looked up): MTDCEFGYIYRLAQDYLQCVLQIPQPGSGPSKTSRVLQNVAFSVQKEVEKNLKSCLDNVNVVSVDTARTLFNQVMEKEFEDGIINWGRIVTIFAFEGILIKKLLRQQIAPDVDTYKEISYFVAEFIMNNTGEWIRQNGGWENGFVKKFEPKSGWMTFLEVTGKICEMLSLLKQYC
Hits are given with their value; i = inactive; nt = not tested or not shown. Sampled rows, rich in hits. Any-hit rate of the full collection: about 0.25%. Cut-off read from the data, not from the text of the source, unless noted: active = inhibition above about 40%.

SMILES | Furin inhibitor | Bcl-B Bim block | Bcl-XL Bim block | Bim-Bcl-2 | Bim-Bcl-W | Bim-Bfl-1
CC(C)CCCn1c(O)c(/C=C2/C=CC=N2)c(=O)[nH]c1=O | i | i | i | i | i | i
O=C(CCl)NCC1CCCO1 (centres undefined) | i | i | i | i | i | i
O=C1NC(=O)C(=Cc2ccc(-c3ccccc3[N+](=O)[O-])o2)C(=O)N1 | i | nt | nt | nt | nt | nt
CN1CCN(c2ccc(N)cc2)CC1 | i | 61 | i | i | i | i
O=CC(Cl)P(=O)(N1CCCCC1)N1CCCCC1 (centres undefined) | i | i | i | i | i | i
Cc1ccccc1-n1c(O)c(C=Nc2ccc(N(C)C)cc2)c(=O)[nH]c1=O | 27 | i | i | i | i | i
CN(C)c1ccc(C=C2C(=O)NC(=S)NC2=O)cc1[N+](=O)[O-] | i | i | i | i | i | i
Cc1cccc(N=Cc2c(O)n(-c3ccccc3C)c(=O)[nH]c2=O)c1 | i | i | i | i | i | i
CSc1nc(N)c(N=Nc2ccc([As](=O)(O)O)cc2)c(=O)[nH]1 | 27 | nt | nt | nt | nt | nt
O=C1NC(=O)C(=Cc2ccc(-c3cc(Cl)ccc3[N+](=O)[O-])o2)C(=O)N1 | i | i | i | i | i | 45
Cc1cccc(-n2c(O)c(/C=C/C=Nc3ccccc3)c(=O)[nH]c2=O)c1 | 31 | i | i | i | i | i
CN(C)c1ccc(C=C2C(=O)NC(=O)NC2=O)cc1[N+](=O)[O-] | i | i | i | i | i | 48

Screens from PubChem.
